The text below walks through data of PubChem BioAssay AID651592 (Sanford-Burnham Center for Chemical Genomics, 2012).

The source made the active and inactive calls.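 Rule for the calls: active = NF-kB reporter IC50 at most 10 µM, IL-8 IC50 within fivefold of it with bacterial filtrate but not with TNF-alpha; inactive = the rest.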

A short description of this experiment: inhibitors of NFkB activation in CF airway cells, SAR follow-up, KKLEB cells, panel, IL8 HTRF, NFkB-GFP (AID 651592).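 Note: immortalized cystic fibrosis airway epithelial KKLEB cells with an NF-kB GFP reporter.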 To be noted: PAF/TNFa-induced NFkB-GFP / IL8 HTRF, CF-PAF assay, mean of runs. (In general: TR-FRET usually uses a lanthanide donor and a delayed reading to cut background.)

Consider `O=C(Nc1ccc(N2CCN(C(=O)c3ccccc3)CC2)cc1)c1cc(Br)cc(Br)c1`, for which the outcome was inactive.

For `O=C(Nc1ccc(N2CCN(C(=O)c3ccc(F)cc3)CC2)cc1)c1ccccc1`, the outcome was inactive. For `CCOc1ccc(NCc2cc3c(C(C)(C)C)nn(-c4ccc(Cl)cc4)c3[nH]c2=O)cc1`, the compound was classed as inactive. As for `CCOc1ccc(NCc2cc3c(-c4ccc(F)cc4)nn(-c4ccccc4)c3[nH]c2=O)cc1`, the entry is “active”; as for `O=C(Nc1ccc(N2CCN(C(=O)c3ccc(F)cc3)CC2)cc1)c1cccc(Br)c1`, “inactive”.

On to `O=C(Nc1ccc(N2CCN(C(=O)c3ccccc3)CC2)cc1)c1cccnc1`, for which the compound was called inactive. As to `O=C(Nc1ccc(N2CCN(C(=O)c3ccccc3F)CC2)cc1)c1cc(Br)cc(Br)c1`, the result was inactive. As for `O=C(Nc1ccc(N2CCN(C(=O)c3ccccc3)CC2)cc1)c1ccccc1`, the entry is “inactive”; as for `O=C(Nc1ccc(N2CCN(C(=O)c3ccccc3Cl)CC2)cc1)c1cc(Br)cc(Br)c1`, “inactive”.

Regarding `O=C(Nc1ccc(N2CCN(C(=O)c3ccccc3Cl)CC2)cc1)c1cncc(Br)c1`, the compound was called active. As to `O=C(Nc1ccc(N2CCN(C(=O)c3ccccc3Cl)CC2)cc1)c1ccccc1`, the result was active.

For `O=C(Nc1ccc(N2CCN(C(=O)c3ccccc3Cl)CC2)cc1)c1ccncc1`, the compound was called inactive.

On to `O=C(Nc1ccc(N2CCN(C(=O)c3ccc(F)cc3)CC2)cc1)c1cncc(Br)c1`, for which the call was active. In the case of `O=C(Nc1ccc(N2CCN(C(=O)c3ccccc3F)CC2)cc1)c1ccccn1`, the outcome was inactive.

`CCOc1ccc(NCc2cc3c(C)nn(-c4ccccc4)c3[nH]c2=O)cc1`: the call was inactive. As for `Cc1ccc(CNCc2cc3c(C(C)(C)C)nn(-c4ccccc4)c3[nH]c2=O)cc1`, the entry is “inactive”. Regarding `CCOc1ccc(NCc2cc3c(-c4ccc(OC)c(OC)c4)nn(-c4ccccc4)c3[nH]c2=O)cc1`, the outcome was inactive.

As to `CCOc1ccc(NCc2cc3c(C(C)(C)C)nn(-c4ccccc4)c3[nH]c2=O)cc1`, the compound was called inactive.

Consider `O=C(Nc1ccc(N2CCN(C(=O)c3ccccc3)CC2)cc1)c1ccccn1`, for which the outcome was inactive. On to `O=C(Nc1ccc(N2CCN(C(=O)c3ccccc3)CC2)cc1)c1ccncc1`, for which the result was inactive. For the compound `O=C(Nc1ccc(N2CCN(C(=O)c3ccccc3Cl)CC2)cc1)c1cccnc1`, the call was inactive. As to `O=C(Nc1ccc(N2CCN(C(=O)c3ccccc3Cl)CC2)cc1)c1cccc(Br)c1`, the result was inactive. With `O=C(Nc1ccc(N2CCN(C(=O)c3ccccc3Cl)CC2)cc1)c1ccccn1`, the compound was classed as inactive. Regarding `O=C(Nc1ccc(N2CCN(C(=O)c3ccc(F)cc3)CC2)cc1)c1cccnc1`, the compound was called inactive. Consider `O=C(Nc1ccc(N2CCN(C(=O)c3ccccc3F)CC2)cc1)c1cccnc1`, for which the outcome was inactive. Turning to `Cc1ccc(NCc2cc3c(C(C)(C)C)nn(-c4ccccc4)c3[nH]c2=O)cc1`, the result was inactive. On to `O=C(Nc1ccc(N2CCN(C(=O)c3ccccc3)CC2)cc1)c1cccc(Br)c1`, for which the compound was called inactive.

For the compound `O=C(Nc1ccc(N2CCN(C(=O)c3ccc(F)cc3)CC2)cc1)c1ccccn1`, the outcome was inactive. As for `O=C(Nc1ccc(N2CCN(C(=O)c3ccccc3F)CC2)cc1)c1ccccc1`, the compound was classed as inactive. As for `O=C(Nc1ccc(N2CCN(C(=O)c3ccccc3F)CC2)cc1)c1ccncc1`, the call was inactive. For `O=C(Nc1ccc(N2CCN(C(=O)c3ccccc3)CC2)cc1)c1cncc(Br)c1`, the call was active. To `O=C(Nc1ccc(N2CCN(C(=O)c3ccc(F)cc3)CC2)cc1)c1ccncc1` belongs “inactive”; to `O=C(Nc1ccc(N2CCN(C(=O)c3ccc(F)cc3)CC2)cc1)c1cc(Br)cc(Br)c1`, “inactive”. Consider `O=C(Nc1ccc(N2CCN(C(=O)c3ccccc3F)CC2)cc1)c1cccc(Br)c1`, for which the result was inactive.
